# PubChem BioAssay (EPA / NIEHS)
# Several values for one entry are separate records, joined by “and”; a condition that tells them apart may be missing. Equal entries are not always repeated. Some structures have more than one record in an assay (separate samples or runs), and their calls can disagree. Activity calls are given as the source filed them. Rule for the calls: active = hit-call score of the fitted dose curve at least 0.9, where 1 is the maximum; inactive = score below 0.9.
# Tests used:
# [1] = read-out: TIMP metallopeptidase inhibitor 2 (TIMP2), TIMP2 (gene 7077); assay: BSK_KF3CT_TIMP2: BioMAP Diversity Plus: KF3CT Assay for TIMP metallopeptidase inhibitor 2 (TIMP2) Biomarker Activity (AID 2283071); settings: primary human keratinocytes with fibroblasts; actives raise or lower the signal
# Outline: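 Cells: human keratinocytes co-cultured with foreskin fibroblasts. Treat with chemical, 24 h. Measure TIMP-2 by ELISA; fit curves bidirectionally vs DMSO baseline.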
# [2] = read-out: Transforming growth factor beta 1 (TGFb1), TGFB1 (gene 7040); assay: BSK_KF3CT_TGFb1: BioMAP Diversity Plus: KF3CT Assay for Transforming growth factor beta 1 (TGFb1) Biomarker Activity (AID 2283072); settings: primary human keratinocytes with fibroblasts; actives raise or lower the signal
# Outline: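 Primary human skin cells (keratinocytes, foreskin fibroblasts) were co-cultured, exposed to test chemical and sampled at 24 h. TGF-b1 levels were measured by ELISA and fitted bidirectionally relative to DMSO.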
# [3] = read-out: C-C motif chemokine 2 (Homo sapiens) (UniProt P13500); assay: BSK_KF3CT_MCP1: BioMAP Diversity Plus: KF3CT Assay for Monocyte Chemoattractant Protein 1 (MCP1/CCL2) Biomarker Activity (AID 2283073); settings: primary human keratinocytes with fibroblasts; actives raise or lower the signal
# Outline: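 Human keratinocyte–foreskin fibroblast co-culture; MCP-1 measured by ELISA 24 h after dosing. Bidirectional fit vs DMSO; cytotoxicity tracked by SRB total protein in parallel cultures.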
# [4] = read-out: Matrix Metallopeptidase 9 (MMP9), MMP9 (gene 4318); assay: BSK_KF3CT_MMP9: BioMAP Diversity Plus: KF3CT Assay for Matrix Metallopeptidase 9 (MMP9) Biomarker Activity (AID 2283074); settings: primary human keratinocytes with fibroblasts; actives raise or lower the signal;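 for AC50: MMP9 protein level quantified by ELISA in the co-culture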
# Outline: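 Human keratinocyte and foreskin fibroblast co-culture exposed to chemicals for 24 h; MMP9 biomarker measured by ELISA, bidirectional fitting relative to DMSO; cytotoxicity tracked by SRB total protein staining in parallel cultures.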
# [5] = read-out: urokinase plasminogen activator (uPA), PLAU (gene 5328); assay: BSK_KF3CT_uPA: BioMAP Diversity Plus: KF3CT Assay for urokinase plasminogen activator (uPA) Biomarker Activity (AID 2283075); settings: primary human keratinocytes with fibroblasts; actives raise or lower the signal
# Outline: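 Primary human keratinocyte/foreskin fibroblast co-culture exposed to chemical; uPA measured by ELISA at 24 h. Bidirectional fit versus DMSO, with parallel SRB total-protein staining for cytotoxicity.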
# [6] = read-out: E-selectin (Homo sapiens) (UniProt P16581); assay: BSK_LPS_Eselectin: BioMAP Diversity Plus: LPS Assay for Eselectin Biomarker Activity (AID 2283077); settings: primary human HUVEC with PBMC; actives raise or lower the signal
# Outline: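 Human umbilical vein endothelial cells co-cultured with PBMC under LPS stimulation; cell-surface E-selectin measured by ELISA 24 h after dosing. Change in either direction versus DMSO, with SRB total-protein staining in parallel cultures for cytotoxicity.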
# [7] = read-out: Interleukin-8 (IL8), CXCL8 (gene 3576); assay: BSK_LPS_IL8: BioMAP Diversity Plus: LPS Assay for Interleukin-8 (IL8) Biomarker Activity (AID 2283078); settings: primary human HUVEC with PBMC; actives raise or lower the signal
# Outline: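 Human umbilical vein endothelial cells co-cultured with PBMC, LPS-stimulated, exposed to compound for 24 h. IL-8 quantified by ELISA; fitted in both directions against DMSO, with SRB total-protein staining of parallel cultures for cytotoxicity.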
# [8] = read-out: Interleukin-1 alpha (IL1a), IL1A (gene 3552); assay: BSK_LPS_IL1a: BioMAP Diversity Plus: LPS Assay for Interleukin-1 alpha (IL1a) Biomarker Activity (AID 2283080); settings: primary human HUVEC with PBMC; actives raise or lower the signal
# Outline: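 Human umbilical vein endothelial cells co-cultured with PBMC and stimulated with LPS; IL-1a measured by ELISA 24 h after dosing. Bidirectional fitting against DMSO; cytotoxicity checked by SRB staining in parallel cultures.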
# [9] = read-out: CD40, CD40 (gene 958); assay: BSK_LPS_CD40: BioMAP Diversity Plus: LPS Assay for CD40 Biomarker Activity (AID 2283076); settings: primary human HUVEC with PBMC; actives raise or lower the signal
# Outline: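 HUVEC plus PBMC co-culture stimulated with LPS; CD40 quantified by ELISA 24 h after compound dosing. Fitting was bidirectional relative to DMSO. SRB staining of parallel cultures flagged overt cytotoxicity.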
# [10] = BSK_LPS_SRB: Viability Assessment in the BioMAP Diversity Plus: LPS Assay (AID 2283079); settings: primary human HUVEC with PBMC;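 note: total protein by sulforhodamine B absorbance as a cytotoxicity measure; measured one day after compound addition; fitted in both directions against DMSO so loss or gain of signal counts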
# Outline: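 Co-culture of human umbilical vein endothelial cells and PBMC, read 24 h after dosing. Total protein by 0.1% SRB staining after 10% TCA fixation, absorbance at 560 nm; bidirectional fit against DMSO.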
# E-selectin (Homo sapiens), sequence (P16581 whole entry, looked up): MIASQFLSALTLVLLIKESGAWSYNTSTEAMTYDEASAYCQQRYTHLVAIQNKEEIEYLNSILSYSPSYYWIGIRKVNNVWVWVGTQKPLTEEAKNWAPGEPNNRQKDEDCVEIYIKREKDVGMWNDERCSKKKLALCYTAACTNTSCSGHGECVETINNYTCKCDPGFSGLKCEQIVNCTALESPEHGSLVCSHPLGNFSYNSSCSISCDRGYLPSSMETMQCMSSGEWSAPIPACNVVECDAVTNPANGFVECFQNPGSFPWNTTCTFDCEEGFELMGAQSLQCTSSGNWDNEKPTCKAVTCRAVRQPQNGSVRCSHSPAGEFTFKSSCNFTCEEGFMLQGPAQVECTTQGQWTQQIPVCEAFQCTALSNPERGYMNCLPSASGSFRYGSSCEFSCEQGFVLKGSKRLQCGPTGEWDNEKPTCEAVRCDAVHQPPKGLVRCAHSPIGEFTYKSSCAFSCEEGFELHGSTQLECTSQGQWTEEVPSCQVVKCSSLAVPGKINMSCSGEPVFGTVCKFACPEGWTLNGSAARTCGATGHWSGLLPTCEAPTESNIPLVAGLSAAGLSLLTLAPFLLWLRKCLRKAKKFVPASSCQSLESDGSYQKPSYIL
compound,measurement,setting,value
Cc1[nH]c(=O)n(C(C)(C)C)c(=O)c1Cl,outcome,[1],inactive
same,outcome,[2],inactive
same,outcome,[3],inactive
same,outcome,[4],inactive
same,outcome,[5],inactive
same,outcome,[6],inactive
same,outcome,[7],inactive
same,outcome,[8],inactive
COC(=O)c1ccccc1S(=O)(=O)NC(=O)N(C)c1nc(C)nc(OC)n1,outcome,[2],inactive
same,outcome,[3],inactive
same,outcome,[4],inactive
same,outcome,[5],inactive
same,outcome,[9],inactive
same,outcome,[6],inactive
same,outcome,[7],inactive
same,outcome,[10],inactive
same,outcome,[8],inactive
CCN(CC)C(=O)SCc1ccc(Cl)cc1,outcome,[2],inactive
same,outcome,[3],inactive
same,outcome,[4],inactive
same,outcome,[9],inactive
same,outcome,[6],inactive
same,outcome,[7],inactive
same,outcome,[10],inactive
same,outcome,[8],inactive
CCC(C)(NC(=O)c1cc(Cl)c(C)c(Cl)c1)C(=O)CCl (stereo unspecified),AC50,[1],16.6 µM (active)
same,AC50,[2],20 µM (active)
same,AC50,[3],15.9 µM (active)
same,AC50,[4],7.45 µM (active)
same,AC50,[5],35.5 µM (active)
same,AC50,[9],3.52 µM (active)
same,AC50,[6],10.1 µM (active)
same,AC50,[7],12.2 µM (active)
same,AC50,[10],20 µM (active)
same,AC50,[8],15.9 µM (active)
Clc1ccccc1-c1nnc(-c2ccccc2Cl)nn1,outcome,[2],inactive
same,outcome,[3],inactive
same,outcome,[4],inactive
same,outcome,[5],inactive
same,outcome,[9],inactive
same,outcome,[6],inactive
same,outcome,[7],inactive
same,outcome,[8],inactive
CCS(=O)(=O)c1cccnc1S(=O)(=O)NC(=O)Nc1nc(OC)cc(OC)n1,outcome,[1],inactive
same,outcome,[2],inactive
same,AC50,[3],0.202 µM (active)
same,outcome,[4],inactive
same,outcome,[9],inactive
same,AC50,[6],7.35 µM (active)
same,AC50,[7],5.47 µM (active)
same,outcome,[8],inactive
O=C(O)C(F)(F)C(F)(F)C(F)(F)C(F)(F)C(F)(F)C(F)(F)C(F)(F)F,outcome,[1],inactive
same,outcome,[2],inactive
same,outcome,[3],inactive
same,outcome,[4],inactive
same,outcome,[5],inactive
same,AC50,[9],23.1 µM (active)
same,outcome,[9],inactive
same,AC50,[6],16.1 µM (active)
same,outcome,[6],inactive
same,AC50,[7],30 µM (active) and 13.3 µM (active)
same,outcome,[7],inactive
same,outcome,[8],inactive
CNC(=O)Oc1cccc(N=CN(C)C)c1,outcome,[2],inactive
same,outcome,[3],inactive
same,outcome,[4],inactive
same,AC50,[9],13.5 µM (active)
same,AC50,[6],20 µM (active)
same,AC50,[7],20 µM (active)
same,outcome,[8],inactive
CC(C)(C)C(O)/C(=C\c1ccc(Cl)cc1Cl)n1cncn1 (stereo unspecified),outcome,[2],inactive
same,AC50,[3],34.3 µM (active)
same,AC50,[4],28.5 µM (active)
same,AC50,[9],18.4 µM (active)
same,AC50,[6],21.9 µM (active)
same,AC50,[7],32.4 µM (active)
same,AC50,[10],31 µM (active)
same,AC50,[8],33.2 µM (active)
COC(=O)c1ccccc1S(=O)(=O)NC(=O)Nc1nc(C)nc(OC)n1,outcome,[2],inactive
same,outcome,[3],inactive
same,outcome,[4],inactive
same,outcome,[9],inactive
same,outcome,[6],inactive
same,outcome,[7],inactive
same,outcome,[10],inactive
same,outcome,[8],inactive
CC(C)N(C(=O)COc1nnc(C(F)(F)F)s1)c1ccc(F)cc1,outcome,[2],inactive
same,outcome,[3],inactive
same,outcome,[4],inactive
same,outcome,[9],inactive
same,outcome,[6],inactive
same,outcome,[7],inactive
same,outcome,[8],inactive
CC[C@H](C)[C@H]1O[C@]2(C=C[C@@H]1C)C[C@@H]1C[C@@H](C/C=C(\C)[C@@H](O[C@H]3C[C@H](OC)[C@@H](O[C@H]4C[C@H](OC)[C@@H](O)[C@H](C)O4)[C@H](C)O3)[C@@H](C)/C=C/C=C3\CO[C@@H]4[C@H](O)C(C)=C[C@@H](C(=O)O1)[C@]34O)O2 (tested in a mixture with another compound),AC50,[2],31.7 µM (active)
same,AC50,[3],7.59 µM (active)
same,AC50,[4],5.77 µM (active)
same,AC50,[9],6.65 µM (active)
same,AC50,[6],9.62 µM (active)
same,AC50,[7],5.94 µM (active)
same,AC50,[8],6.51 µM (active)
Oc1cc(Cl)ccc1Oc1ccc(Cl)cc1Cl,AC50,[2],18.5 µM (active) [middle of 4 runs]
same,AC50,[3],36.6 µM (active) [middle of 4 runs]
same,AC50,[4],15.2 µM (active) [middle of 4 runs]
same,AC50,[9],12.3 µM (active) and 9.21 µM (active) and 12.1 µM (active)
same,AC50,[6],15.6 µM (active) [middle of 4 runs]
same,AC50,[7],27.6 µM (active) [middle of 4 runs]
same,AC50,[10],17.1 µM (active) and 19.7 µM (active) and 18.7 µM (active)
same,AC50,[8],14.3 µM (active) and 14.6 µM (active) and 29 µM (active)
CCOCN(C(=O)CCl)c1c(C)cccc1CC,outcome,[2],inactive
same,outcome,[3],inactive
same,AC50,[4],12.7 µM (active)
same,AC50,[9],14.8 µM (active)
same,AC50,[6],28.5 µM (active)
same,outcome,[7],inactive
same,outcome,[8],inactive
CN1CSC(=S)N(C)C1,outcome,[2],inactive
same,outcome,[3],inactive
same,AC50,[4],14.4 µM (active)
same,outcome,[9],inactive
same,AC50,[6],19 µM (active)
same,AC50,[7],13 µM (active)
same,AC50,[8],12.8 µM (active)
O=[N+]([O-])/N=C1\NCCN1Cc1ccc(Cl)nc1,outcome,[2],inactive
same,outcome,[3],inactive
same,outcome,[4],inactive
same,outcome,[9],inactive
same,outcome,[6],inactive
same,outcome,[7],inactive
same,outcome,[10],inactive
same,outcome,[8],inactive
CC1(c2ccc(Oc3ccccc3)cc2)OC(=O)N(Nc2ccccc2)C1=O (stereo unspecified),outcome,[2],inactive
same,outcome,[3],inactive
same,outcome,[4],inactive
same,AC50,[9],24.1 µM (active)
same,AC50,[6],20 µM (active)
same,AC50,[7],20 µM (active)
same,outcome,[8],inactive
C[C@H]1[C@H](c2ccc(Cl)cc2)SC(=O)N1C(=O)NC1CCCCC1,outcome,[2],inactive
same,outcome,[3],inactive
same,AC50,[4],9.22 µM (active)
same,outcome,[9],inactive
same,outcome,[6],inactive
same,outcome,[7],inactive
same,AC50,[8],26.4 µM (active)
N#Cc1c(Cl)c(Cl)c(Cl)c(C#N)c1Cl,AC50,[2],1.32 µM (active)
same,AC50,[3],1.79 µM (active)
same,AC50,[4],1.23 µM (active)
same,AC50,[9],0.148 µM (active)
same,AC50,[6],0.758 µM (active)
same,AC50,[7],1.2 µM (active)
same,AC50,[8],1.03 µM (active)
